AF4-AF9 inh: MLL-AF4/AF9 protein interaction inhibition; inhibition, % at 10 µM; 350,000 compounds, 0.47% hits; AlphaScreen, biotin-AF4 peptide binding to FLAG-AF9;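 active = every replicate reaching a set inhibition limit, whatever the replicate mean, cut at about 25% in these data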;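 note: 0% = plate neutral control median and 100% = total signal loss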
RAD52 inh: RAD52 (human) annealing inhibition. P43351. recombinant RAD52 DNA annealing, FRET fluorescence. inhibition, % at 18.7 µM. 360,000 compounds, 0.46% hits;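 active = every replicate showing at least 50% inhibition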
CASP6 VEID inh: caspase-6 (human) enzyme inhibition | AID 686996 | inhibition, % at 12.5 µM | 350,000 compounds, 0.53% hits | purified caspase-6, Z-VEID-R110 cleavage fluorescence;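 active = mean inhibition across replicates at least about 35%, with every replicate also reaching that limit, limit read from the data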;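 note: 0% = median of neutral control wells and 100% = no fluorescence left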
Target sequence (P55212 24-179 limits assumed): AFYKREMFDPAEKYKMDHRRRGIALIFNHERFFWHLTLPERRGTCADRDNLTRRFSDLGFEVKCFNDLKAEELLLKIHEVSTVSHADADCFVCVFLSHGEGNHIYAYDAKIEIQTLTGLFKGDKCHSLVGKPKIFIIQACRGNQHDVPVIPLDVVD
Target sequence (P55212 194-293 limits assumed): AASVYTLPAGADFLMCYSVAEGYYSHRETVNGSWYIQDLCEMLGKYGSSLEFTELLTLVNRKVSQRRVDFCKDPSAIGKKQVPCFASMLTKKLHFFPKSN
Ecoli rRNA inh: selective bacterial rRNA inhibition in E. coli; E. coli WT GFP vs humanized-ribosome RFP mutants, fluorescence, 24 h; stronger effect = lower value; DMSO median 0, no signal -100; 350,000 compounds, 1.6% hits; GFP signal change (wild-type ribosome), % (concentration not given with the values);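 active = significant combined selectivity score with lowered wild-type GFP, culture density cut under 30%, mutant RFP and density less affected; inactive = any of these conditions unmet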
NSD2 inh: blocks human histone methyltransferase NSD2. O96028. NSD2 peptide methylation, AlphaScreen, 120 min. inhibition, % at 12.5 µM. 310,000 compounds, 0.54% hits; in the data active = inhibition above about 50%
Alpha artifact: AlphaScreen assay artifact in NSD2 counter-screen; 1,500 compounds, 9.4% hits; shares compounds with NSD2 inh; AC35, µM (titrated, usually from 10 µM), for inactives: at the top dose activity change, negative = signal loss; AlphaScreen artifact counterscreen, preloaded methylated H4 peptide; call rule not given here
* marks the source's active call; other numbers are inactive results; i = inactive; . = no result given. Only some compounds are listed: those with a hit (about 2.5% of all), similar ones and a draw of the others.

SMILES | AF4-AF9 inh | RAD52 inh | CASP6 VEID inh | Ecoli rRNA inh | NSD2 inh | Alpha artifact
COCCCNC1=C(Cl)C(=O)c2ccccc2C1=O | 9 | -7 | 18 | -40* | 68* | -6%
CO[C@H]1CN(C)C(=O)c2cc(NS(=O)(=O)c3cccc(F)c3)ccc2OC[C@H](C)N(C(=O)Cc2cccnc2)C[C@@H]1C | 1 | -5 | -1 | -5 | . | .
COc1ccc(S(=O)(=O)Nc2ccc3c(c2)C(=O)N([C@@H](C)CO)C[C@H](C)[C@@H](CN(C)C(=O)Nc2ccc4c(c2)OCO4)O3)cc1 | . | . | . | 0 | . | .
COc1ccc2noc3c2c1C(=O)c1ccccc1-3 | 12 | i | 46* | -13 | 108* | -6%
CC(=O)c1ccc(-n2c(C)ccc2-c2ccccc2)cc1 | . | . | . | . | 4 | .
O=C(Cc1csc(N2CCOCC2)n1)N/N=C/c1ccc(O)c(O)c1O | -6 | -19 | 19 | 44 | 77* | -9%
O=C(/C=C/c1ccc(O)c(O)c1)OC1C(O)CC(OC(=O)/C=C/c2ccc(O)c(O)c2)(C(=O)O)CC1O (centres undefined) | -5 | -4 | 3 | 5 | 66* | -11%
CC1=NN(c2ccccc2)C(=O)/C1=C/c1ccc(-c2ccc(C)c(C(=O)O)c2)o1 | 4 | -19 | 4 | -1 | 17 | .
O=C(CCN1CCCCC1)N[C@H]1CC[C@H](CCNC(=O)c2cc(Cl)cc(Cl)c2)O[C@@H]1CO | 2 | -20 | -2 | -1 | . | .
C=CCn1c(NS(=O)(=O)c2ccccc2)c(S(=O)(=O)c2ccc(C)cc2)c2nc3ccccc3nc21 | 2 | -13 | 23 | 3 | 115* | -6%
O=C(c1ccccn1)N1C[C@@H]2[C@H](c3ccccc31)[C@@H](CO)N2C(=O)C1CC1 | -2 | -25 | -2 | 4 | . | .
CNCCCC1Sc2ccccc2Oc2ccccc21 (centres undefined) | . | . | . | . | 72* | -8%
O=C(CCC(=O)N1CCN(c2ccc(F)cc2)CC1)c1ccccc1 | -12 | -4 | 0 | -6 | 1 | .
CCCNC(=O)C[C@@H]1CC[C@@H]2[C@H](COc3ccc(NS(=O)(=O)CC)cc3C(=O)N2C)O1 | -2 | 14 | -2 | -1 | . | .
CCOC(=O)N1CCN(C2=Nc3cccc4cccc2c34)CC1 | . | . | . | . | 71* | -4%
COCC(=O)Nc1ccc2c(c1)OC[C@@H](C)N(Cc1cccnc1)C[C@@H](C)[C@H](OC)CN(C)C2=O | 0 | -3 | -7 | -2 | . | .
CCc1nc2ccc(C)cc2c(C(=O)NC2CCCCC2C)c1C (centres undefined) | . | . | . | . | 75* | -2%
O=c1oc2cc(O)c(Cl)cc2c2ccccc12 | . | . | . | . | -1 | .
Cc1nn(CCc2n[nH]c(=S)n2-c2cccc(Cl)c2)c(C)c1[N+](=O)[O-] | . | . | . | . | 9 | .
Cc1ccc(CSc2nc3c(c(=O)[nH]2)C(c2ccncc2)C2=C(CCCC2=O)N3)cc1 (centres undefined) | . | . | . | . | 127* | -1%
CC1CCc2c(sc(NC(=O)Cn3cnc([N+](=O)[O-])n3)c2C(N)=O)C1 (centres undefined) | -1 | -17 | 3 | 14 | -1 | .
C[C@@H]1CCCCO[C@@H](CN(C)Cc2ccc3c(c2)OCO3)[C@H](C)CN([C@H](C)CO)C(=O)c2cc(NS(=O)(=O)c3ccc(Cl)cc3)ccc2O1 | 10 | 36 | -3 | 4 | . | .
CCCCN1C(=O)C(=Nc2cccc3cnccc23)c2ccccc21 | -4 | 10 | -4 | -11 | 74* | -1%
Cn1nnnc1SCC(=O)NCc1cc([N+](=O)[O-])ccc1O | 0 | -11 | 2 | 10 | -1 | .
Cc1csc(NC(=O)CSc2nncn2C)n1 | . | . | . | . | 1 | .
SMILES | AF4-AF9 inh | RAD52 inh | CASP6 VEID inh | Ecoli rRNA inh | NSD2 inh | Alpha artifact
COc1ccc(/C=C/C(=O)OCC(=O)NCC2CCCO2)cc1 (centres undefined) | -1 | -17 | 1 | 9 | 54* | 2%
CN1C(=O)/C(=C/c2ccc(-c3ccccc3[N+](=O)[O-])o2)SC1=Nc1ccc(Cl)c(C(=O)O)c1 | . | . | . | . | 117* | -4%
CCOC(=O)Cn1c(=O)oc2cc(S(=O)(=O)N(C)c3ccc(OC)cc3)ccc21 | -3 | -45 | 1 | -8 | . | .
CNC[C@H]1OCCCC[C@H](C)Oc2ccc(NC(=O)Nc3cccc4ccccc34)cc2C(=O)N([C@H](C)CO)C[C@@H]1C | . | -225 | . | 6 | . | .
COc1ccc(C#Cc2ccc([C@@H]3[C@@H](CO)N4CCCCN(S(=O)(=O)c5cn(C)cn5)C[C@@H]34)cc2)cc1 | -4 | 41 | 4 | 1 | . | .
CC(C)(C)c1ccc(C(=O)N2CCNCC2)cc1 | . | . | . | . | -3 | .
Cc1ccc(NS(=O)(=O)c2cccc(C(=O)NC3CC3)c2)c(C)c1 | -38 | -2 | -3 | 14 | -1 | .
C=CCSc1nnc(-c2ccc(Cl)cc2Cl)o1 | . | . | . | . | 68* | 11%
O=C1CCCC2=C1C(c1ccc(O)c(O)c1)c1c(ccc3ncccc13)N2 (centres undefined) | 4 | 2 | 62* | 6 | 77* | 0%
CC(=O)N1CCN(c2ccccc2NC(=O)c2ccc3ccccc3c2)CC1 | 1 | 9 | 2 | -22 | 53* | -1%
C[C@H]1CN([C@@H](C)CO)C(=O)Cc2cc(NC(=O)CCCN(C)C)ccc2O[C@H]1CN(C)Cc1ccc(-c2ccccc2)cc1 | 5 | 49 | . | . | . | .
CCOC(=O)NCCc1c(C)nc2c(c(C)nn2C(C)(C)C)c1C | . | . | . | . | 68* | -6%
C=CCOc1ccc(NC(=O)C2CC(=O)N(C(C)C)C2)cc1 (centres undefined) | . | . | . | . | 56* | 3%
COc1ccc(-c2cc(NC=O)c3ncc(-c4cccc(OC)c4)n3c2)cc1 | -4 | -37 | 2 | 0 | 3 | .
O=C(c1cccc(F)c1)N1CCN(C(=O)c2cc3nc(-c4ccco4)cc(C(F)(F)F)n3n2)CC1 | 2 | -11 | 3 | -6 | -3 | .
O=C(c1ccc(F)cc1)N1CC(=O)N2[C@H](CO)[C@@H](c3ccc(C#CC4CC4)cc3)[C@H]2C1 | 2 | 5 | -1 | 6 | . | .
N#Cc1cc2cc3c(cc2nc1SCC(=O)N1CCOCC1)OCO3 | -2 | -35 | 5 | 9 | -3 | .
Cc1cccc2c(N=NC(=O)c3ccc(NS(=O)(=O)c4cccs4)cc3)c(O)[nH]c12 | 0 | -2 | 5 | -5 | 64* | -8%
O=C(Nc1ccc(O)cc1)C1CC=CCC1 (centres undefined) | . | . | . | . | 126* | -5%
CC(C)(C)c1[nH]nc2c1C(c1ccoc1)C(C#N)=C(N)O2 (centres undefined) | . | . | . | . | 76* | -2%
O=C1Nc2ccc(S(=O)(=O)NCc3ccco3)c3cccc1c23 | . | . | . | . | 135* | -2%
Cc1cc(N/N=C/c2ccc(Cl)cc2)nc(NCc2ccccc2)n1 | 0 | -165 | -1 | -52 | 3 | .
Cc1ccc(C(=O)NCCn2c(N)c(C#N)c3nc4ccccc4nc32)cc1 | . | . | . | . | 55* | 0%

Source: PubChem
